Assay results as given in PubChem BioAssay (Tox21).
Records with an inconclusive call do not appear. Where a call stands in place of a potency, no number is given. A number with no mark means an inactive call. The source made the active and inactive calls. Unless noted, calls follow the shape of the dose curve; as a rule, active = well fitted curve in the direction sought with a large enough effect in the repeat runs; inconclusive = weak or mixed curves; inactive = no such curve, though single readings can be large; an effect the other way counts as inactive or inconclusive.

Tests used:
[1] = qHTS assay to identify small molecule that activate the aryl hydrocarbon receptor (AhR) signaling pathway - cell viability counter screen (AID 743086); also: nearly all actives have a fitted effect of over 45% in size; also: potency is read from the fitted curve at half-maximal effect
How it was run: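 Cytotoxicity counter screen: CellTiter-Fluor signal (30 min, 37 C) in 4000 HepG2 cells/well carrying the DRE-luciferase reporter, following 24 h compound exposure at 37 C.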

[2] = molecular target: Peroxisome proliferator-activated receptor gamma (Homo sapiens) (UniProt P37231); assay: qHTS assay to identify small molecule agonists of the peroxisome proliferator-activated receptor gamma (PPARg) signaling pathway (AID 743094; active = well fitted activation curve with a large enough effect in the signal ratio in the repeat runs, not every such curve was filed as active; the % refers to the signal ratio)
How it was run: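 GeneBLAzer PPARg UAS-bla HEK293H cells carrying a stably integrated beta-lactamase reporter were pre-incubated 5 h at 37C, then exposed to compounds in DMSO for 17 h at 37C; LiveBLAzer B/G FRET substrate was added for 1 h at room temperature and fluorescence read.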

[3] = molecular target: Peroxisome proliferator-activated receptor gamma (Homo sapiens) (UniProt P37231); assay: qHTS assay to identify small molecule antagonists of the peroxisome proliferator-activated receptor gamma (PPARg) signaling pathway (AID 743191; calls by dose curve; also: series mostly up to about 63 µM; nearly all actives have a fitted effect of over 30% in size)
How it was run: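 Beta-lactamase reporter under UAS control in HEK293H PPARg-bla cells; compound treatment 17 h at 37C. Read-out: fluorescence intensity after 1 h room-temperature incubation with LiveBLAzer B/G FRET substrate.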

[4] = qHTS assay for small molecule agonists of the antioxidant response element (ARE) signaling pathway (AID 743202; active = well fitted activation curve with a large enough effect in the signal ratio in the repeat runs, not every such curve was filed as active; the % refers to the signal ratio; also: potency is read from the fitted curve at half-maximal effect)
How it was run: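 Quantitative high-throughput format in HepG2 cells bearing an integrated ARE-beta-lactamase reporter. Compound exposure lasted 16 h at 37 C, and fluorescence was read 2 h after adding LiveBLAzer B/G substrate at room temperature.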

[5] = qHTS assay for small molecule activators of the heat shock response signaling pathway - cell viability counter screen (AID 743209); also: nearly all actives have a fitted effect of over 50% in size
How it was run: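 CellSensor HSE-bla HeLa cells, plated overnight at 37 C/5% CO2, were exposed to compounds in DMSO for 5 h at 37 C. Viability was then read in the same wells by CellTiter-Glo luminescence after 30 min at room temperature.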

[6] = qHTS assay for small molecule activators of the heat shock response signaling pathway (AID 743210; active = well fitted activation curve with a large enough effect in the signal ratio in the repeat runs, with a control signal flat, not every such curve was filed as active; the % refers to the signal ratio;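 also: HeLa cells with beta-lactamase reporter driven by heat shock elements; series mostly up to about 63 µM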)
How it was run: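 HeLa HSE-bla cells, overnight plating; cpd in DMSO 5 h, 37 C; LiveBLAzer B/G FRET substrate 2.5 h RT; fluorescence intensity read.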

[7] = qHTS assay to identify small molecule agonists of the peroxisome proliferator-activated receptor delta (PPARd) signaling pathway - cell viability counter screen (AID 743211); also: nearly all actives have a fitted effect of over 55% in size; also: potency is read from the fitted curve at half-maximal effect
How it was run: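 Luminescent ATP viability assay (CellTiter-Glo, 30 min RT) in UAS-bla HEK293H cells carrying the PPAR delta reporter construct, 3000 cells/well, after a 17 h compound treatment at 37 C.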

[8] = molecular target: Peroxisome proliferator-activated receptor delta (Homo sapiens) (UniProt Q03181); assay: qHTS assay to identify small molecule agonists of the peroxisome proliferator-activated receptor delta (PPARd) signaling pathway (AID 743212; calls by dose curve)
How it was run: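 HEK293H PPARd-bla cells; 5 h preincubation 37 C/5% CO2; compound (DMSO) 37 C; LiveBLAzer B/G FRET substrate 2 h RT; fluorescence intensity.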

[9] = molecular target: Peroxisome proliferator-activated receptor delta (Homo sapiens) (UniProt Q03181); assay: qHTS assay to identify small molecule antagonists of the peroxisome proliferator-activated receptor delta (PPARd) signaling pathway (AID 743215; active = well fitted inhibition curve with a large enough effect in the signal ratio in the repeat runs, not every such curve was filed as active; the % refers to the signal ratio;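 also: cells stimulated with agonist L165041 at 300 nM final during compound exposure; series mostly up to about 62 µM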)
How it was run: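 PPARd UAS-bla HEK293H cells were pre-incubated 5 h at 37 C, then given test compounds in DMSO plus agonist L165041 (300 nM final). After 17 h at 37 C, beta-lactamase FRET substrate was added; fluorescence read after 2 h at room temperature.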

[10] = molecular target: Bile acid receptor (Homo sapiens) (UniProt Q96RI1); assay: qHTS assay to identify small molecule antagonists of the farnesoid-X-receptor (FXR) signaling pathway (AID 743217; active = well fitted inhibition curve with a large enough effect in the signal ratio in the repeat runs, not every such curve was filed as active; the % refers to the signal ratio)
How it was run: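 FXR-UAS-bla HEK 293T cells pre-incubated 5 h at 37 °C, then exposed to compounds with chenodeoxycholic acid (50 uM final) for 16 h at 37 °C. Beta-lactamase reporter read by LiveBLAzer B/G FRET substrate fluorescence after 2 h at room temperature.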

[11] = molecular target: Bile acid receptor (Homo sapiens) (UniProt Q96RI1); assay: qHTS assay to identify small molecule agonists of the farnesoid-X-receptor (FXR) signaling pathway (AID 743220; active = well fitted activation curve with a large enough effect in the signal ratio in the repeat runs, not every such curve was filed as active; the % refers to the signal ratio)
How it was run: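 Beta-lactamase reporter under UAS control in GeneBLAzer FXR HEK 293T cells (5000/well) measured with LiveBLAzer FRET substrate after 2 h at room temperature. Compound exposure lasted 16 h at 37C.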

[12] = molecular target: Vitamin D3 receptor (Homo sapiens) (UniProt P11473); assay: qHTS assay to identify small molecule agonists of the vitamin D receptor (VDR) signaling pathway (AID 743222; calls by dose curve)
How it was run: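 VDR-bla cells were plated 4 h at 37C/5% CO2, then exposed to compounds in DMSO for 16 h. After LiveBLAzer B/G FRET substrate addition and 2 h at room temperature, beta-lactamase reporter fluorescence was read.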

[13] = molecular target: Vitamin D3 receptor (Homo sapiens) (UniProt P11473); assay: qHTS assay to identify small molecule antagonists of the vitamin D receptor (VDR) signaling pathway (AID 743223; active = well fitted inhibition curve with a large enough effect in the signal ratio in the repeat runs, not every such curve was filed as active; the % refers to the signal ratio)
How it was run: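 Agonist 1alpha,25-dihydroxyvitamin D3 (3 nM in well) was added with each compound to VDR-bla cells preincubated 4 h. Cells stood 16 h at 37C, then FRET substrate 2 h at room temperature; fluorescence intensity recorded.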

[14] = qHTS assay to identify small molecule agonists of the vitamin D receptor (VDR) signaling pathway - cell viability counter screen (AID 743224); also: series mostly up to about 63 µM; nearly all actives have a fitted effect of over 50% in size
How it was run: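 VDR-bla cells were preincubated 4 h at 37C/5% CO2, then exposed to compounds for 16 h. After the 2 h room-temperature bla FRET read, CellTiter-Glo was added to the same wells and luminescence read after 30 min.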

[15] = molecular target: Aryl hydrocarbon receptor (Homo sapiens) (UniProt P35869); assay: qHTS assay to identify small molecule that activate the aryl hydrocarbon receptor (AhR) signaling pathway (AID 743085);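 also: HG2L7.5c1 human HepG2 liver cells with stably integrated DRE-driven firefly reporter; series mostly up to about 70 µM; nearly all actives have a fitted effect of over 15% in size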
How it was run: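 24 h compound exposure, 37C, HepG2-derived HG2L7.5c1 cells with DRE-responsive luciferase. Readouts: fluorescence viability, then luminescence at room temperature after 30 min.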

[16] = qHTS assay for small molecule agonists of the antioxidant response element (ARE) signaling pathway - cell viability counter screen (AID 743203; calls by dose curve; also: nearly all actives have a fitted effect of over 55% in size; also: potency is read from the fitted curve at half-maximal effect)
How it was run: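 CellSensor ARE-bla HepG2 cells, 2,000 per well, rested 5 hrs at 37C/5% CO2, then exposed to compound in DMSO for 16 hrs; viability read as CellTiter-Glo luminescence after 30 min at room temperature, in the reporter wells.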

[17] = qHTS assay to identify small molecule antagonists of the peroxisome proliferator-activated receptor gamma (PPARg) signaling pathway - cell viability counter screen (AID 743194); also: nearly all actives have a fitted effect of over 55% in size
How it was run: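 Viability was measured as CellTiter-Glo luminescence in GeneBLAzer PPARg UAS-bla HEK293H cells. These cells had been exposed 17 h at 37 C to compounds together with rosiglitazone at 50 nM final, with the beta-lactamase readout taken in the same wells.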

[18] = qHTS assay to identify small molecule agonists of the farnesoid-X-receptor (FXR) signaling pathway - cell viability counter screen (AID 743218); also: nearly all actives have a fitted effect of over 45% in size
How it was run: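 FXR-UAS-bla HEK 293T cells, plated 5 h at 37 C, were exposed to compounds for 16 h at 37 C. CellTiter-Glo was then added to the same wells as the bla readout; luminescence read after 30 min at room temperature.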

[19] = qHTS assay to identify small molecule antagonists of the farnesoid-X-receptor (FXR) signaling pathway - cell viability counter screen (AID 743221; active = well fitted cell-killing curve with a large enough effect in the repeat runs, not every such curve was filed as active; also: nearly all actives have a fitted effect of over 50% in size)
How it was run: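 In GeneBLAzer FXR-UAS-bla HEK 293T cells stimulated with 50 uM chenodeoxycholic acid (final), compounds acted for 16 h at 37 C. Viability was assessed afterwards by CellTiter-Glo luminescence.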

[20] = qHTS assay to identify small molecule antagonists of the peroxisome proliferator-activated receptor delta (PPARd) signaling pathway - cell viability counter screen (AID 743213); also: nearly all actives have a fitted effect of over 50% in size
How it was run: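 Cytotoxicity counter screen: CellTiter-Glo luminescence read 30 min after addition, in the same wells as the reporter assay. There, PPARd UAS-bla HEK293H cells (3000/well) were treated 17 h at 37 C with compound and 300 nM L165041.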

Sequence of Peroxisome proliferator-activated receptor gamma (Homo sapiens) (P37231 whole entry, looked up): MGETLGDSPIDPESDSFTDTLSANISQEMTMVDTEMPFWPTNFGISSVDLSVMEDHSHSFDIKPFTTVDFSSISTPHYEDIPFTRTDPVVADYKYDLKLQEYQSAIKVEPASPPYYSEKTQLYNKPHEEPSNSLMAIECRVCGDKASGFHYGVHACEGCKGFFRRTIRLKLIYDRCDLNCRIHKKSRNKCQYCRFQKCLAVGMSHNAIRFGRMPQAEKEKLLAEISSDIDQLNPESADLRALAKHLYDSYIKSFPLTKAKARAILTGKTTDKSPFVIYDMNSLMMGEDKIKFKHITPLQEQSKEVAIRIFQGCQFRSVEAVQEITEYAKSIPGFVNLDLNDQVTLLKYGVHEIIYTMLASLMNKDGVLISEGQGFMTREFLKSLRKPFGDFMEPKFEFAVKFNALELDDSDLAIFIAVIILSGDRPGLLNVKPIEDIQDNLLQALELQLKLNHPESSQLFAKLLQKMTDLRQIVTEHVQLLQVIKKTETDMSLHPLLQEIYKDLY
Sequence of Peroxisome proliferator-activated receptor delta (Homo sapiens) (Q03181 whole entry, looked up): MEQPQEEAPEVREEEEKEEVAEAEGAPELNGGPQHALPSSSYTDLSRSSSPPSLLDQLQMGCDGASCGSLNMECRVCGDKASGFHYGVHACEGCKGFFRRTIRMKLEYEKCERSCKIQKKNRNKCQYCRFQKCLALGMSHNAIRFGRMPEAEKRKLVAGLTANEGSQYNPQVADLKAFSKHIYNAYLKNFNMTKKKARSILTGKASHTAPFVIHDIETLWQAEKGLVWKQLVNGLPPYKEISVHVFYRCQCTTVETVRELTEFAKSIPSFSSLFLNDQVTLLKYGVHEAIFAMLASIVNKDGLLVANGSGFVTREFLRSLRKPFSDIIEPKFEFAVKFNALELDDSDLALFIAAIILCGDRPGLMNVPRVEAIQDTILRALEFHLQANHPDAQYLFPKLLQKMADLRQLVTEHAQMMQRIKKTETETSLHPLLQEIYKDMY
Sequence of Bile acid receptor (Homo sapiens) (Q96RI1 whole entry, looked up): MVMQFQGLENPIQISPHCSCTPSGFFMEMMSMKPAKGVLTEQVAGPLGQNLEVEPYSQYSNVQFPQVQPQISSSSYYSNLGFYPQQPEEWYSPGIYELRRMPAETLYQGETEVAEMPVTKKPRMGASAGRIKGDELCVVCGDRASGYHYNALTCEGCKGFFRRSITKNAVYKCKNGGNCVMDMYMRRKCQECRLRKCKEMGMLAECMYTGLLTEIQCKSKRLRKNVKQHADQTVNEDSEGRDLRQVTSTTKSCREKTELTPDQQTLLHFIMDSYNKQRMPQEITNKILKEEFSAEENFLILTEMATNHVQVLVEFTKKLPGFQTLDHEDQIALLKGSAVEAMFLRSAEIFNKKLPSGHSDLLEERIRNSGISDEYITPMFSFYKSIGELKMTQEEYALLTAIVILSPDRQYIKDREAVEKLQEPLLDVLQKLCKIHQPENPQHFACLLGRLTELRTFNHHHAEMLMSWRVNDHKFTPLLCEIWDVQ
Sequence of Vitamin D3 receptor (Homo sapiens) (P11473 whole entry, looked up): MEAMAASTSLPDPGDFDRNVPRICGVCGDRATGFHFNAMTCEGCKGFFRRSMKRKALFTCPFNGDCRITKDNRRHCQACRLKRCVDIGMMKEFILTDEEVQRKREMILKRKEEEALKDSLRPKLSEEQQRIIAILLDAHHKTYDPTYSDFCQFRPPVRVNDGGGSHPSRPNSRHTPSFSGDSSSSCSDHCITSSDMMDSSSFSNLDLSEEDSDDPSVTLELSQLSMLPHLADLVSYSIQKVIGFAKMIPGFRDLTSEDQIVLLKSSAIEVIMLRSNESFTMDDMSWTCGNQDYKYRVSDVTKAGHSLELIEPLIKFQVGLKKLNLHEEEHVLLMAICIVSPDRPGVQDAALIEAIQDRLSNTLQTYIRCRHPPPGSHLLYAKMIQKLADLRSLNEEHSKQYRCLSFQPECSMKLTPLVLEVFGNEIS
Sequence of Aryl hydrocarbon receptor (Homo sapiens) (P35869 whole entry, looked up): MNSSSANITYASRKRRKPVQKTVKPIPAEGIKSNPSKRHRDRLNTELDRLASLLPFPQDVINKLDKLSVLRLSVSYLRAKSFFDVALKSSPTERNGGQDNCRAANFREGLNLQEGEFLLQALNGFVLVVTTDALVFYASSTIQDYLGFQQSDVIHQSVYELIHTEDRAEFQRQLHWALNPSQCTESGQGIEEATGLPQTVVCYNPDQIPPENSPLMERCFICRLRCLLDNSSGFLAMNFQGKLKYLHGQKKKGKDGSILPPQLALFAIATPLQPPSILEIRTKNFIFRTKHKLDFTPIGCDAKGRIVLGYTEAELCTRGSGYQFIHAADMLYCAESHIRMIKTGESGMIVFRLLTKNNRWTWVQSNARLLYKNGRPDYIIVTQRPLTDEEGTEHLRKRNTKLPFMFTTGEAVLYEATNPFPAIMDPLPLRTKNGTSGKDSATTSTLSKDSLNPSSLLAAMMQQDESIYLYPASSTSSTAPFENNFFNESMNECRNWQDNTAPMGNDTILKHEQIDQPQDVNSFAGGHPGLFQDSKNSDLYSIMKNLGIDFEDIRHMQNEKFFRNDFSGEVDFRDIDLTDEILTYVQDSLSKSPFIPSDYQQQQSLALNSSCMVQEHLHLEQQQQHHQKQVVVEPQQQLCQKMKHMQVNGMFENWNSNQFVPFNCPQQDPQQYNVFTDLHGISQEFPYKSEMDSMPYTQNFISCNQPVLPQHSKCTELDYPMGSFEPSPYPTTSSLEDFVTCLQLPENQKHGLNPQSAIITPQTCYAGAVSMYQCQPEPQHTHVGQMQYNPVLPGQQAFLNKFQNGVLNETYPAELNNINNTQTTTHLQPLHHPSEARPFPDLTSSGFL

| SMILES | Potency [1] | Potency [2] | Potency [3] | Potency [4] | Potency [5] | Potency [6] | Potency [7] | Potency [8] | Potency [9] | Potency [10] | Potency [11] | Potency [12] | outcome [13] | Potency [14] | Potency [15] | Potency [16] | Potency [17] | Potency [18] | Potency [19] | Potency [20] |
| --- | --- | --- | --- | --- | --- | --- | --- | --- | --- | --- | --- | --- | --- | --- | --- | --- | --- | --- | --- | --- |
| CN1CCC(=C2c3ccccc3Sc3ccccc32)CC1 | 29.8 µM (active) | inactive | inactive | inactive | inactive | inactive | 26.6 µM (active) | inactive | inactive | inactive | inactive | inactive | inactive | inactive |  |  |  |  |  |  |
| C=CC(=O)OCCOCCOC(=O)C=C |  |  |  | 30.8 µM (active) |  |  | 49.2 µM (active) |  |  |  |  |  |  |  | inactive | inactive |  |  |  |  |
| CCC(C)(C)CC | inactive |  |  | inactive | inactive |  |  |  |  |  |  |  | inactive |  |  | inactive | inactive | inactive | inactive |  |
| C1CCCNCCC1 | inactive | inactive |  | inactive |  | inactive | inactive | inactive |  | inactive |  |  |  | inactive |  | inactive |  | inactive |  |  |
| c1ccc(-c2ccccn2)nc1 | inactive |  |  |  | inactive |  | inactive | inactive | inactive |  |  | inactive |  | inactive |  | inactive | inactive | inactive | inactive | inactive |
| Cc1ccccc1S(=O)(=O)O | inactive |  |  | inactive | inactive | inactive | inactive |  |  |  |  |  |  | inactive |  | inactive | inactive | inactive | inactive | inactive |
| CCc1cc(C2=C(C(=O)O)N(c3ccccc3C(F)(F)F)S(=O)(=O)c3ccccc32)cc2c1OCO2 | 21.4 µM (active) |  |  |  | inactive | inactive | inactive |  | inactive |  |  |  |  | inactive |  | 6.04 µM (active) | inactive |  | inactive |  |
| CCCCCCCCCOS(=O)(=O)O | inactive | inactive |  |  | inactive |  | inactive |  | inactive |  |  | inactive |  | inactive |  | inactive |  | inactive | inactive | inactive |
| COc1cc2c(cc1OC)C(C(C(=O)N(CCc1ccc(OC)c(OC)c1OC)CCc1ccc(OC)c(OC)c1OC)c1ccccc1)=NCC2 (configuration not stated) | 8.41 µM (active) |  |  | inactive | inactive | inactive | inactive | inactive | inactive |  |  |  | inactive | inactive |  | inactive | inactive |  | inactive |  |
| Nc1ccccc1S(=O)(=O)c1ccccc1 | inactive |  |  |  | inactive |  | inactive |  |  | inactive | inactive | inactive |  | inactive |  | inactive | inactive | inactive | inactive | inactive |
| CC(C)Nc1ccc(NC(C)C)c2c1C(=O)c1ccccc1C2=O | inactive | inactive |  |  | inactive | inactive | inactive | inactive | inactive | inactive | inactive | inactive | inactive | inactive |  |  | inactive |  |  | inactive |
